# High-throughput results deposited in PubChem BioAssay by several laboratories.
# Hits are enriched below; roughly 4.9% of the tested compounds scored in any of these assays.
# MPTP block: blocks calcium-induced mitochondrial swelling. isolated mouse mitochondria, Ca2+ swelling absorbance, 30 min. inhibition, % at 10 µM. 360,000 compounds, 1.4% hits. AID 602449;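 active = inhibition of 50% or more, scaled per plate between neutral and stimulator controls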;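 also: 0% = DMSO wells given calcium and 100% = 1 mM EGTA wells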
# Platelet DG rel: modulates dense granule release in human platelets | 300,000 compounds, 0.22% hits | AID 1663 | human platelet-rich plasma, SFLLRN dense granule ATP release, luminescence | inhibition, %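 (compounds screened at 7.5 µM in platelet-rich plasma)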;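 active = mean replicate score, as percent of positive control, at or above 50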
# HSF1 inhib: HSF1 inhibition; NIH3T3-HGL HSE-luciferase, MG132-induced, luminescence 8 h; hits give low values; activity change, negative = inhibition, % at 7.5 µM (by protocol); 300,000 compounds, 0.77% hits; AID 2098;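 active = more than half of replicate wells show activity change below -50%, luminescence cut by over half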;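 also: luciferase reports HSF-1 transcriptional activity via heat shock element; 0% = median of DMSO wells and -100% = zero luminescence signal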
# HSP90 inh: blocks HSP90-mediated luciferase refolding in reticulocyte lysate; Rabbit reticulocyte lysate, luciferase refolding luminescence, 3 h; inhibition, % at 5.6 µM; 290,000 compounds, 0.91% hits;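 active = inhibition above the screen-wide mean plus 3 SD, computed separately per campaign, cut at about 16% in these data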;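 also: 0% = DMSO wells and 100% = 60 µM geldanamycin wells; inhibitors lower the luminescence because luciferase stays unfolded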
# HSF-1 act: increases HSF-1 driven luciferase reporter signal. activation, % at 9 µM. NIH3T3-HGL HSF-1 luciferase reporter, MG132, 8 h; 100% = twice DMSO control signal. AID 504408. 300,000 compounds, 1.7% hits;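 active = mean replicate activation of at least 50% with a set share of replicates each reaching 50%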;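 also: 0% = median of the neutral control wells and 100% = twice that signal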
# dFosB act: mouse delta FosB homodimer activation; purified delta FosB, TAMRA-CDK5 oligo fluorescence polarization; percent of positive-control signal above neutral wells; activation, % at 25 µM; 340,000 compounds, 0.99% hits; AID 493131;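 active = mean activation above about 17%, with every replicate also reaching it, limit read from the data, passing the limit was not always enough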
# Target sequence (P13346 whole entry, looked up): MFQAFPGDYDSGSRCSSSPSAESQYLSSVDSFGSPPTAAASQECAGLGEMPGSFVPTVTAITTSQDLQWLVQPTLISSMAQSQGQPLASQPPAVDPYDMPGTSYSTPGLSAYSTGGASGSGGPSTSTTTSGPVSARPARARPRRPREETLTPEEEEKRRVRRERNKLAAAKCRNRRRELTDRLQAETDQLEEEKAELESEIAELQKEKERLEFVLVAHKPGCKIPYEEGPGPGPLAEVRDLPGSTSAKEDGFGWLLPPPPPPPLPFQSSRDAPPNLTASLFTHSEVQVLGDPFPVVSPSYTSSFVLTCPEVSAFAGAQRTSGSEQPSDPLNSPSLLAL
# Rh123 counter: mitochondrial membrane potential, counter-screen. inhibition, % at 10 µM. AID 624504. 5,000 compounds, 78% hits. isolated mitochondria, Rhodamine 123 fluorescence. shares compounds with MPTP block; in the data active = inhibition above about 22%;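 also: 0% = DMSO vehicle and 100% = positive control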
# MPTP swell DR: MPTP inhibition, dose response swelling confirmation. shares compounds with MPTP block. isolated mitochondria swelling, absorbance. IC50, µM. 780 compounds, 58% hits. AID 651561; in the data active = IC50 below about 20 µM
# MPTP counter DR: counter-screen for mitochondrial permeability transition pore inhibitors, dose response; shares compounds with MPTP block; isolated mitochondria counterscreen, fluorescence read-out; IC50, µM; 780 compounds, 49% hits; in the data active = IC50 below about 80 µM
# The depositor's hits bear a star; i = inactive; ? = inconclusive; . = not tested or not shown.
SMILES,MPTP block,Platelet DG rel,HSF1 inhib,HSP90 inh,HSF-1 act,dFosB act,Rh123 counter,others
O=c1cc(-c2ccccc2)[nH]n1-c1ccc([N+](=O)[O-])cc1,100*,-1,9,-3,13,-2,77*,
Cc1cc(F)ccc1-c1cc(C(=O)NCc2cc(C(F)(F)F)cc(C(F)(F)F)c2)[nH]n1,84*,.,.,.,.,.,104*,
CC(CNC(=O)c1cc(COc2ccc3ncccc3c2)on1)c1ccccc1 (stereo unspecified),99*,-7,4,-4,-9,-9,102*,
CSc1nc2nccc(-c3ccc(Cl)cc3)n2n1,-1,0,-5,0,-7,-2,.,
CSc1sc(C(=O)NN)c2c1C(O)CCC2 (stereo unspecified),-1,3,2,.,8,-3,.,
O=C1NN(c2cccc(Br)c2)C(=O)/C1=C/c1ccc(-c2cc([N+](=O)[O-])ccc2O)o1,79*,1,-8,-1,-3,-7,-2,
Cc1cc(C)c(C)c(S(=O)(=O)N2CCC(C(=O)Nc3ccc(S(=O)(=O)N4CCOCC4)cc3)CC2)c1C,5,1,1,-2,4,-4,.,
CC1CCN(S(=O)(=O)c2nnc(NC(=O)c3cccc([N+](=O)[O-])c3)s2)CC1,82*,-6,-6,-5,-6,8,42*,
Clc1ccc(-c2nc(-c3ccncc3)no2)c(Cl)c1,0,0,19,.,43,3,.,
COc1ccc(OC)c(C(=O)COC(=O)c2cc(C)oc2C)c1,60*,11,2,2,5,-8,-8,MPTP swell DR=10*;MPTP counter DR=>80
O=C(Nc1nc2ccc(F)cc2s1)C1CCN(S(=O)(=O)c2cc([N+](=O)[O-])ccc2Cl)CC1,96*,-1,-1,2,8,-9,84*,
CCc1ccc(-c2cc3c(=O)n(CC(=O)NCCCN4CCC(Cc5ccccc5)CC4)nc(C)n3n2)cc1,98*,-1,1,8,15,-5,-3,MPTP swell DR=3*;MPTP counter DR=>80
CC1(C)CCC(=O)N2CC[C@H]3C[C@H](OC(=O)Nc4ccc(Br)cc4)C[C@@H]1[C@H]32,69*,1,26,-9,?,1,87*,
Cc1cc(/C=C2/SC(=S)N(c3ccc([N+](=O)[O-])cc3)C2=O)c(C)n1-c1cccnc1,95*,-3,-2,-3,-27,-25,95*,
Cc1ncc(C[n+]2csc(CCOC(=O)CC3C4CC5CC(C4)CC3C5)c2C)c(N)n1 (stereo unspecified),-1,-2,-6,-1,10,-7,.,
Cc1csc(-c2cc(C(=O)NCc3cc(C(F)(F)F)cc(C(F)(F)F)c3)n[nH]2)c1,72*,.,.,.,.,.,78*,
CSc1sc(C(=O)NCC2CC2)cc1S(=O)(=O)C(C)C,1,-6,10,2,2,0,.,
Cc1noc(C)c1CSc1nc2ccccc2nc1NS(=O)(=O)c1ccc(Cl)cc1,88*,-6,3,-7,11,-21,87*,
COc1ccc(NC(=S)Nc2nc(CC(=O)Nc3ccccc3OC)cs2)cc1,75*,1,-4,3,-16,11,79*,
O=C(Nc1ccc(Cl)c(Cl)c1)OCc1cccnc1,90*,9,-4,-1,-10,-3,95*,
O=C(Nc1ccccc1)Nc1nnc(Cc2ccc([N+](=O)[O-])cc2)s1,93*,-1,9,6,21,8,89*,
CCOc1cc(S(=O)(=O)NCc2ccncc2)ccc1Cl,100*,23,-17,-2,-12,-2,101*,
CCN(CC)S(=O)(=O)c1ccc(N2CCN(c3ccccc3OC)CC2)c(N)c1,108*,1,-2,3,7,-3,98*,
O=C(c1ccco1)N1N=C(c2ccc(Cl)cc2)CC1c1ccco1 (stereo unspecified),-2,-10,4,-1,3,-7,.,
